These results are taken from PubChem BioAssay AID2284356 (EPA ToxCast).

The target in the test is zebrafish Estrogen Receptor (ER1), esr1 (gene 259252) (UniProt P57717). As to the kind of experiment: ATG_zfER1_EcoTox2: Attagene TRANS-FACTORIAL EcoTox-2 HepG2 Assay for zebrafish Estrogen Receptor (ER1). As to the method: ATG_EcoTox2 is a cell-based, multiplexed assay created by modifying the existing Attagene TRANS-FACTORIAL system to include a panel of nuclear receptors from some or all the following species: human (Homo sapiens), african clawed frog (Xenopus laevis), rainbow trout (Oncorhynchus mykiss), japanese medaka (Oryzias latipes), and zebrafish (Danio rerio). The ECOTOX2-FACTORIAL format uses HepG2, a human liver cell line, with measurements taken at 24 hours after chemical dosing in a 24-well plate. ATG_zfER1_EcoTox2 is one of 29 assay components calculated in the ATG_EcoTox2 assay. It is designed to make measurements of mRNA induction, a form of inducible reporter, as detected with fluorescence intensity signals by Reverse transcription polymerase chain reaction (RT-PCR) and Capillary electrophoresis technology.The assay endpoint ATG_zfER1_EcoTox2 was analyzed in the positive analysis fitting direction relative to DMSO as the negative control and baseline of activity. Using a type of inducible reporter, measures of mRNA for gain-of-signal activity can be used to understand the reporter gene at the transcription factor-level as they relate to the gene ER. Furthermore, this assay endpoint can be referred to as a primary readout, because this assay has produced multiple assay endpoints where this one serves a reporter gene function. […]

Records with an inconclusive call do not appear. Calls of active or inactive are those of the source. Rule for the calls: active = hit-call score of the fitted dose curve at least 0.9, where 1 is the maximum; inconclusive = response in the unintended direction; inactive = score below 0.9.

zebrafish Estrogen Receptor (ER1), esr1 (gene 259252), sequence (P57717 whole entry, looked up): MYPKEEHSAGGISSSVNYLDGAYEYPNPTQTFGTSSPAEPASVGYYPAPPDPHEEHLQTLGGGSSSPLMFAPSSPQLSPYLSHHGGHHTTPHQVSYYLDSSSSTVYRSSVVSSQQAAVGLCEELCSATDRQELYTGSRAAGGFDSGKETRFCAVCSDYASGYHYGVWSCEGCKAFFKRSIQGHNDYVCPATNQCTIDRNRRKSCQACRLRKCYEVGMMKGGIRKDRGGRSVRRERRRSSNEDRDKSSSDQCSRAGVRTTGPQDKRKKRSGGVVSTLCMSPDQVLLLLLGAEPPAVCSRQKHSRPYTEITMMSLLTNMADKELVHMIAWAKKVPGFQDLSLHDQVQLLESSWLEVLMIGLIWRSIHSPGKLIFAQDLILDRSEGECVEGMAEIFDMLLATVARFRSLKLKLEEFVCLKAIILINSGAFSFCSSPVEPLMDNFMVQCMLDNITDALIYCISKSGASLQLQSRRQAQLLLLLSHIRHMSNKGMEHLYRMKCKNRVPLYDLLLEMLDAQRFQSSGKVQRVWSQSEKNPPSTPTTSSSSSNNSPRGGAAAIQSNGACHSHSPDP

`O=S(=O)(O)C(F)(F)C(F)(F)C(F)(F)C(F)(F)C(F)(F)C(F)(F)F`: the compound was classed as inactive.
